Assay results from PubChem BioAssay (NCI).
The panel holds about 83,000 compounds, 20% with a hit somewhere; the sample as a whole holds those more often.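 Growth was measured after 48 h exposure to one concentration of compound in 96-well plates. Values under 10 count as active.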 The source made the active and inactive calls.

Each molecule was assayed on A549/ATCC NSCLC (assay: NCI-60 one-dose screen, 48 h (100 = growth as untreated, 0 = no growth, -100 = all killed)). Details: 10 µM unless noted.
With `COc1cc(/C=C/C(=O)c2ccc(N3CCN(C)CC3)cc2)ccc1F` the growth was 76.7% (inactive). `O=C(Nc1cccc(-c2nc(-c3ccc(NC(=O)c4cccnc4)cc3Cl)no2)c1)Nc1ccc(NC(=O)C2CC2)c(C(F)(F)F)c1` was tested, and the growth was 7.02% (active). For `CCNC(=O)Oc1ccc(/C(=C(/C)c2ccc(Cl)cc2)c2ccc(OCCN3CCCC3)cc2)cc1`, the growth was 73% (inactive). In the case of `CS(=O)c1nccc(-c2c(-c3ccc(F)c(OCc4ccc(F)cc4)c3)nc3sccn23)n1` (stereo not drawn), the growth was 102% (inactive). In the case of `CN1CCN(c2ccc(NC(=O)Nc3ccc4c(ccn4-c4cccc(C(N)=O)n4)c3)cc2C(F)(F)F)CC1`, the growth was 51.8% (inactive). In the case of `O=c1oc2ccc(-c3ccc(F)cc3F)cc2c(=O)n1-c1ccc(F)c(F)c1`, the growth was 7.96% (active). With `N#Cc1c(NC(=O)c2ccc(F)c(Cl)c2)sc2c1CCC(=O)C2` the growth was 19.4% (inactive). For `CC(C)SC1=NC(=C(C(=N1)NC2=ClC=CC=C2)C#N)C3=CC=CC=C3`, the growth was 35.2% (inactive). `CCOC(=O)c1c(NCC(=O)Nc2cccc(Cl)c2)sc2c1CCCC2` was tested, and the growth was 101% (inactive). For `COc1ccc([C@H]2[C@H](O)C(=O)N2c2cc(OC)c(OC)c(OC)c2)cc1`, the growth was 21.6% (inactive). `O=c1[nH]c2cc(Cl)ccc2n1C1CCN(c2ccc3nnc(Cl)n3n2)CC1` was tested, and the growth was 88.3% (inactive). `O=C1[C@@H]2Cc3c([nH]c4ccccc34)[C@H](c3c(Cl)cccc3Cl)N2C(=O)CN1C1CCN(Cc2ccccc2)CC1` was tested, and the growth was 12.7% (inactive). With `CS(=O)(=O)c1ccc2c(c1)c1c(n2Cc2ccc(Cl)cc2)CCCC1` the growth was 64.5% (inactive). In the case of `O=C(CCCCCCN1CC(=O)N2[C@@H](c3ccc(Cl)c(F)c3)c3[nH]c4ccccc4c3C[C@H]2C1=O)NO`, the growth was 104% (inactive). `O=C(c1ccc(O)cc1)[C@@H]1[C@@H]2CCCN2[C@@]2(C(=O)N(C(=O)c3ccc(F)cc3)c3ccccc32)[C@H]1c1ccc(F)cc1` was tested, and the growth was 96.6% (inactive). For `COc1cc(-c2nc(SCc3ccc(C)cc3)[nH]c(=O)c2C#N)ccc1OCc1ccccc1`, the growth was 102% (inactive). In the case of `CN(C)C(=O)c1ccccc1-n1cnc2ccccc2c1=O`, the growth was 99.2% (inactive). With `CCN1C(=O)N(CC)C2SC(N/N=C/c3ccccc3)=NC21` (stereo not drawn) the growth was 28.7% (inactive). `CCOC(=O)Nc1ccc(-c2nc(-c3cccc(O)c3)c(-c3ccnc(Br)c3)[nH]2)cc1` was tested, and the growth was 16% (inactive). `O=C1c2c(c3c4cc(Br)ccc4[nH]c3c3ccc4ccccc4c23)C(=O)N1CCN1CCCCC1` was tested, and the growth was 7.63% (active). For `CN(C)CCn1c2ccc(N)cc2c2nc3ccccc3nc21`, the growth was 25.8% (inactive). `COc1ccc(-c2cc(-c3cccc4ccccc34)n3c(n2)nc2ccccc23)cc1` was tested, and the growth was 29% (inactive). With `Nc1c(C(=O)c2ccccc2)sc2nc(-c3cnccn3)cc(-c3cccs3)c12` the growth was 102% (inactive). With `CCOC(=O)c1c(Nc2ccccc2)nn2c(-c3ccc(OC)c(OC)c3)ccnc12` the growth was 52.6% (inactive). `O=C(COc1ccc(C2SCC(=O)N2c2ccccc2)cc1)c1ccccc1` (stereo not drawn) was tested, and the growth was 93.8% (inactive). In the case of `CCn1c2ccc(/C=N/OCCCN(C)C)cc2c2cc(/C=N/OCCCN(C)C)ccc21`, the growth was -67.8% (active). In the case of `N/C(=N\OC(=O)CSc1nc2ccccc2s1)c1ccc2ccccc2c1`, the growth was 102% (inactive). In the case of `COc1ccc(-c2nc3cc(Cl)c(Cl)cc3n2CC(=O)N=Nc2c(O)[nH]c3ccc(Br)cc23)cc1`, the growth was -28.9% (active). For `Oc1ccc(-c2nnc(SCc3ccc(O)c4ncccc34)o2)cc1`, the growth was 15.2% (inactive). For `CC1=CC(=O)CC(C)(C)[C@@]1(O)/C=C/C(C)=C\C(=O)O`, the growth was -27.6% (active). With `O=C(N/N=C\c1ccc(Cl)cc1)c1ccc2nc(-c3ccc(Br)cc3)[nH]c2c1` the growth was -51.7% (active). With `CS(=O)(=O)c1nccc(-c2c(-c3ccc(F)c(OCc4ccccc4)c3)nc3sccn23)n1` the growth was 103% (inactive). For `C=CCn1c(SCC(=O)Nc2ccc(OC)cc2)nnc1-c1ccc(Cl)cc1`, the growth was 103% (inactive). In the case of `CN1C(=O)N(C)C2Nn3c(s/c(=C\c4ccccn4)c3=O)=NC21` (stereo not drawn), the growth was 103% (inactive). With `Oc1ccc(-c2nnc(SCc3ccc(O)c4ncccc34)n2-c2ccccc2)cc1` the growth was 6.81% (active). With `Fc1ccccc1/C=C(/C1=NCCN1)n1cnc2ccccc21` the growth was 107% (inactive). In the case of `COc1cnc2c(c1)C(=O)c1c-2n(CCCn2ccnc2)c(=O)c2cc(OC)c(OC)cc12`, the growth was -14.9% (active). In the case of `CC[C@@](C)(NC(=O)C(C)(C)NC(=O)[C@@H](NC(=O)[C@@H]1CCCN1C(=O)C(C)(C)NC(=O)[C@H](CC(C)C)NC(=O)CNC(=O)C(C)(C)NC(=O)[C@@H](NC(=O)C(C)(C)NC(=O)[C@H](CCC(N)=O)NC(=O)[C@H](C)NC(=O)C(C)(C)NC(=O)[C@H](C)NC(=O)C(C)(C)NC(=O)[C@H](C)NC(=O)C(C)(C)NC(C)=O)C(C)C)C(C)C)C(=O)N[C@@H](CCC(N)=O)C(=O)N[C@@H](CCC(N)=O)C(=O)N[C@H](CO)CC1CCCCC1`, the growth was 47.8% [5 µM] (inactive).
